Assay outcomes as filed in PubChem.
Hits are enriched below; roughly 10% of the tested compounds scored in any of these assays.
SW480 rereplic – DNA re-replication induction in SW480 cells; SW480 DNA re-replication, Hoechst DNA content imaging, 48 h; Potency, µM (titrated, usually from 46.1 µM), for inactives: top-dose re-replication activation, hits mostly activators; 340,000 compounds, 1.8% hits; AID 624297; also: % of control where 0% means no effect; nearly all actives have a fitted effect of over 55% in size
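Hoechst fluorescence of nuclei (405 nm excitation, 500-530 nm emission) measured by plate-scanning imager after 48 hr compound exposure at 37 C; re-replication scored as increased number of nuclei with elevated intensity.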
Gal4-VP16 FLuc – inhibits Gal4-VP16 luciferase reporter, ROR gamma counter-screen | Drosophila S2 Gal4-VP16 UAS-luciferase, luminescence, 20 h | Potency, µM (titrated, usually from 53.6 µM), inactives show at the top dose activity, negative = inhibition, usual class: inhibitors | 310,000 compounds, 3.5% hits;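 also: Gal4-VP16 expression switched on by copper sulfate through the metallothionein promoter; % is scaled to controls: 0 for no effect and ±100 for the full control effect; nearly all actives have a fitted effect of over 50% in size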
RORg inh – blocks mouse ROR gamma transcriptional activity | Drosophila S2 Gal4-RORgamma UAS-luciferase reporter, 20 h | Potency, µM (doses to about 53.6 µM), without a hit: top-dose activity change, negative = inhibition, usual class: inhibitors | AID 2551 | P51450 | 310,000 compounds, 5.4% hits; also: % is scaled to controls: 0 for no effect and ±100 for the full control effect; nearly all actives have a fitted effect of over 60% in size
Target sequence (P51450 whole entry, looked up, the tested form may be a part): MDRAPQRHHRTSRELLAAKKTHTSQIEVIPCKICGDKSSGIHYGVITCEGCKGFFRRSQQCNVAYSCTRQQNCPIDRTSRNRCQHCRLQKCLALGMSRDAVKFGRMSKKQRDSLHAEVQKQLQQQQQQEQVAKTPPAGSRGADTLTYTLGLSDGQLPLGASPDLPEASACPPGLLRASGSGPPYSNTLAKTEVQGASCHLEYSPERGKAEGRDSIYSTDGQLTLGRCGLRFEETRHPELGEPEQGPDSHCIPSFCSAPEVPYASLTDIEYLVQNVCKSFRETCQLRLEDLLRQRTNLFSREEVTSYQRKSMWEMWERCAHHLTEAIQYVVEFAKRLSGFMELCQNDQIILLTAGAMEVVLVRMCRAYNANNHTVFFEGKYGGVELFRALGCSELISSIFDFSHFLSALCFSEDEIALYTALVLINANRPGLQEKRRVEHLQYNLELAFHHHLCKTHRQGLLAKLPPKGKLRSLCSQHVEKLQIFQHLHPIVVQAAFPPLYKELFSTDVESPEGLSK
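Luciferase reporter read in Schneider cells carrying Gal4-RORγ (mouse) and UAS-Photinus luciferase; cells given compound 1 h before 700 uM copper sulfate induction, then incubated 20 h at ambient temperature.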
MCF10A rerep – inducers of DNA re-replication in MCF 10A breast cells; MCF 10A DNA re-replication, Hoechst nuclear intensity, 48 h; AID 624296; Potency, µM (highest dose often 46.1 µM), for the others: at the top dose activity, positive = re-replication, actives largely listed as activators; 350,000 compounds, 2.9% hits; also: % of control where 0% means no effect; nearly all actives have a fitted effect of over 50% in size
ELG1 DNA repair – inhibitors of ELG1-dependent DNA repair in HEK293T cells; 330,000 compounds, 2.3% hits; HEK293T ELG1-luciferase reporter, luminescence, 16 h; DNA damage induced by 5-fluorouridine; Potency, µM (top dose mostly 46.1 µM), inactives show top-dose activity change, negative = inhibition, actives largely listed as inhibitors; also: % is scaled to controls: 0 for no effect and ±100 for the full control effect; nearly all actives have a fitted effect of over 55% in size
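Overnight (16 hr) co-exposure of 2,000 cells/well to 5-fluorouridine and compound at 37 °C preceded detection. Luciferase was quantified via ONE-Glo luminescence; loss of signal denotes inhibition.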
The depositor's hits bear a star; ? = inconclusive; . = no result shown; [ ] = another dose, or the depositor's remark. Calls follow the shape of the dose curve; as a rule, active = well fitted curve in the direction sought with a large enough effect; inconclusive = small, poorly fitted or top-dose-only effect, or another doubt; inactive = no such curve, though single readings can be large; an effect the other way counts as inactive or inconclusive. Potency is read from the fitted curve at half-maximal effect.

SMILES | SW480 rereplic | Gal4-VP16 FLuc | RORg inh | MCF10A rerep | ELG1 DNA repair
CCOC(=O)c1c(C)oc2c(F)c(F)c(F)c(F)c2c1=O | ? | 4% | ? | 6.5µM* | ?
c1ccc2c(c1)oc1c(Nc3ccc(CN4CCOCC4)cc3)ncnc12 | 9% | -28% | -11% | 16µM* | ?
COC(=O)c1c(C)[nH]c(C(=O)CN2C(=O)NC3(CCOc4ccccc43)C2=O)c1C (stereo unspecified) | -8% | . | . | -1% | ?
CN(C)c1ccc(-c2nccc(NCc3ccccc3)n2)cc1 | . | -10% | -7% | . | .
Cc1nc2c(ccc3nc(NC(=O)c4ccc5c(c4)OCCO5)sc32)s1 | ? | 0.089µM* | 0.2µM* | 2.3µM* | ?
COc1ccccc1NC(=S)NC(=O)CCCOc1ccc(Cl)cc1Cl | ? | 16µM* | 10µM* | ? | -4%
CCOC(=O)N1CCN(C(=O)CCCn2c(=S)[nH]c3ccc(Br)cc3c2=O)CC1 | 1% | ? | 13µM* | 14% | 23µM*
Cc1ccc(C2C(C#N)=C(N)Oc3cc4c(cc32)OCO4)cc1 (stereo unspecified) | ? | -12% | -7% | ? | ?
Cc1ccc(OCC(=O)N/N=C/c2cn(Cc3ccccc3)c3ccccc23)cc1 | -95% | 7.1µM* | 5µM* | ? | -21%
Cc1ccc(NC(=O)C2CCCN2S(=O)(=O)c2ccc(-c3ccc(=O)[nH]n3)s2)c(C)c1 (stereo unspecified) | -3% | 10% | 13% | 0% | -18%
COCCn1c(-c2ccc(OC)cc2)cnc1SCC(=O)Nc1cccc2ccccc12 | 4% | 21% | 5µM* | 0% | ?
O=C(Nc1ccc2[nH]c3c(c2c1)CCCC3)c1ccco1 | -2% | -22% | 15% | -1% | 4.5µM*
CCN1CC2=C(OC(N)=C(C#N)C2c2ccccc2)/C(=C\c2ccccc2)C1 (stereo unspecified) | ? | 4% | 16% | 23µM* | ?
Cc1[nH][nH]c(=O)c1C(c1ccc(-c2ccc(Cl)c(C(=O)O)c2)o1)c1c(C)[nH][nH]c1=O | 1% | -6% | 8% | 10% | ?
CSc1cccc(NC(=O)C2CCN(S(=O)(=O)c3ccc4c(c3)NC(=O)CO4)CC2)c1 | -3% | 5% | 17% | 7% | -1%
COc1cc(CN2C(=S)NC(C)(C)CC2(C)O)cc(OC)c1 (stereo unspecified) | -4% | 11µM* | 3.5µM* | 2% | -1%
CCN(CC)NC(=S)Nc1ccccc1 | 9% | ? | 3.2µM* | -5% | -4%
CCOc1cc(N2CCOCC2)c(OCC)cc1NC(=O)COC(=O)c1ccccc1C | -9% | 10% | 14% | 11% | ?
Cc1cc(NC(=O)CCC(=O)N(CC(=O)NCC2CCCO2)c2ccc(C(C)C)cc2)no1 (stereo unspecified) | -1% | 7% | -7% | 2% | -3%
O=C(CN1C(=O)NC2(CCCCC2)C1=O)Nc1ccc2[nH]c(=O)[nH]c2c1 | -3% | . | . | 11% | ?
O=C1CCCN1c1ccc(S(=O)(=O)NCCOc2ccccc2)cc1 | 2%[9.22 µM] | ? | ? | -3% | ?
Nc1nonc1-n1nnc(C(=O)N/N=C/c2ccccn2)c1CNc1ccccc1 | -2% | -6% | -33% | 0% | 11%
Cc1cccc(NS(=O)(=O)c2ccc(C(=O)NCC(c3ccco3)N(C)C)cc2)c1C (stereo unspecified) | -1% | 3% | 1% | 15% | -15%
COc1cccc(Cn2c(=O)c(-c3cn(C)c4ccccc34)nc3cnc(N4CCOCC4)nc32)c1 | . | 2% | 6% | . | .
Cc1ccc(NC(=S)NC(C)(C)C)c([N+](=O)[O-])c1 | 99% | 7.9µM* | 3.2µM* | 18% | ?
SMILES | SW480 rereplic | Gal4-VP16 FLuc | RORg inh | MCF10A rerep | ELG1 DNA repair
CCC(=O)OC1C2CC3=C4CC(=O)OC(c5ccoc5)[C@]4(C)CCC3[C@@](C)(C2=O)C(CC(=O)OC)C1(C)C (stereo partly specified) | . | 0% | -1% | . | .
COc1cc(SC)ccc1C(=O)Nc1ccc(Br)cn1 | -2% | 7.9µM* | 2µM* | ? | ?
O=C(N/N=C/c1cccc2ccccc12)c1cccnc1 | -11% | 20% | -4% | 1% | ?
CCCCCCC(=O)N(O)C1CC(=O)N(c2ccc(Cl)cc2)C1=O (stereo unspecified) | 18µM* | ? | ? | ? | ?
O=C(NCC(c1ccc(F)cc1)N1CCOCC1)c1ccc([N+](=O)[O-])o1 (stereo unspecified) | 10µM* | . | . | 18µM* | ?
Cn1ccnc1SCC(=O)NC1CCCCC1 | -3% | 2% | 0% | 16% | ?
COC(=O)C[C@H]1c2cc(C(F)(F)F)ccc2S(=O)(=O)N1Cc1ccccc1OC | 4% | . | . | 1% | .
CCN(c1ccccc1)S(=O)(=O)c1ccc(N)c(OC)c1 | 11µM* | -6% | 26% | 18µM* | ?
O=C(Cn1c(C(F)(F)F)nc2ccccc21)N/N=C/c1ccco1 | -8% | 2% | -19% | 2% | -6%
CN(c1ccc(C(=O)N2CCOCC2)cc1[N+](=O)[O-])C1CCCCC1 | -6% | 17% | ? | 0% | ?
CCOc1cc(/C=C2/C(=N)N3C(=NC2=O)SN=C3S(C)(=O)=O)ccc1OS(=O)(=O)c1ccccc1 | -5% | -1% | 24% | ? | ?
C=CCNC(=O)c1oc2ccc(S(=O)(=O)N3CCCCC3)cc2c1C | -25% | -12% | 0% | -2% | -14%
Cc1ccc(C)c2[nH]c(=O)c(CCNC(=O)c3cc4ccccc4o3)cc12 | -2% | 13µM* | -59% | -1% | ?
Cc1ccc(N2C(=O)CC(Sc3cccs3)C2=O)cc1 (stereo unspecified) | -3% | 7.9µM* | 11µM* | -1% | 9%
COc1ccc(S(=O)(=O)N2c3ccccc3OCC2C)cc1 (stereo unspecified) | 2.6µM* | -5% | ? | 1.3µM* | ?
O=C(/C=C/c1cn(CC(O)CN2CCCCC2)c2ccccc12)c1ccccc1 (stereo unspecified) | 21µM* | -6% | 13% | 21µM* | -14%
CCN(CC)S(=O)(=O)c1ccc(N2CCOCC2)c(NC(=O)c2cc(C)cc(C)c2)c1 | 9% | -29% | -23% | 12% | 8.2µM*
O=C(O)C(Cc1c[nH]c2ccccc12)N1CCS(=O)(=O)CC1 (stereo unspecified) | 23% | -11% | -6% | 11% | 3%
O=C(O)CC(CC(=O)Nc1ccc(-c2ccccc2)cc1)c1ccccc1 (stereo unspecified) | 4% | -5% | -2% | -1% | 15%
CCCCNC(=O)Nc1nnc(-c2ccccc2)o1 | -4% | 5.6µM* | 4µM* | 8% | ?
COc1cccc(OCCn2cc(/C=N/NC(=O)c3ccncc3)c3ccccc32)c1 | 2% | 10µM* | ? | ? | ?
COc1ccccc1N1CCN(C(=O)C2c3ccccc3Oc3ccccc32)CC1 | 5.8µM* | ? | 30% | 1.8µM* | ?
Cc1ccc(NC(=O)N(Cc2cccs2)Cc2cc3cc4c(cc3[nH]c2=O)OCO4)cc1 | . | -5% | ? | . | 21µM*
COc1ccc(OC)c(S(=O)(=O)NC2CC(=O)N(c3ccc(C)c(C)c3)C2)c1 (stereo unspecified) | -29% | . | . | 4% | 1%
